Screens from PubChem.
In the library only some 12% were active in any assay of this set; here they are far more common.
LASV entry inh: blocks Lassa virus binding to or entry into cells | AID 540256 | hit rate 1.2% among 300,000 | Potency, µM (series often up to 37.9 µM), inactives show at the top dose activity change, negative = inhibition, most hits filed as inhibitors | Lassa virus pseudotype entry inhibition, cell reporter; calls by dose curve; tested in HEK293 cells; also: potency is read from the fitted curve at half-maximal effect; % is scaled to controls: 0 for no effect and ±100 for the full control effect; nearly all actives have a fitted effect of over 50% in size
Shiga inhibitor: blocks Shiga toxin action in Vero cells; Vero cells, Shiga toxin protein synthesis inhibition reporter; AID 2315; hit rate 9.2% among 290,000; inhibition, % at 38.7 µM; in the data active = inhibition mostly above about 28%, no sharp cut-off; inactive = mostly below about 43%; also: 0% is about no effect
CHX counter: counter-screen hit for Shiga toxin inhibitors, cycloheximide | cell reporter, cycloheximide protein synthesis inhibition counterscreen | max response, % | hit rate 12% among 300,000 | AID 2314; in the data active = max response mostly above about 13%, no sharp cut-off; inactive = mostly below about 14%; also: read at 38.3 µM for the half of the compounds with a filed dose; 0% is about no effect
Marburg entry inh: blocks Marburg virus binding to or entry into cells | Marburg virus pseudotyped entry inhibition, cell reporter | AID 540276 | hit rate 1.8% among 300,000 | Potency, µM (titrated, usually from 37.8 µM), inactives show at the top dose activity change, negative = inhibition, usual class: inhibitors; calls by dose curve; tested in HEK293 cells; also: potency is read from the fitted curve at half-maximal effect; % is scaled to controls: 0 for no effect and ±100 for the full control effect
* = called active by the depositor; u = inconclusive; x = no result shown; + = active, no number; [ ] = remark or other dose.

SMILES	LASV entry inh	Shiga inhibitor	CHX counter	Marburg entry inh
O=c1c2ccccc2oc2nc(-c3ccco3)n(CCc3ccccc3)c(=O)c12	x	-8	-4	-1%
NC(=O)C(=O)N/N=C1\CCc2ccccc21	12%	62*	37*	u
O=C(/C=C/c1cccc(F)c1)N1CCN(c2ccccn2)CC1	21%	43*	22*	12%
CCN1CCN(c2ccc(NC(=O)COc3ccccc3Cl)cc2)CC1	3%	-3	-2	u
Cc1ccc(C(=O)NCCN2CCNC2=O)cc1	6%	58*	28*	27%[46.1 µM]
COC(=O)c1cc(-c2ccc(OC)cc2)n[nH]1	-2%[46.1 µM]	103*	27*	u
CC1(C)Cc2c(sc(NC(=O)C(=O)N3CCCC3)c2C(=O)O)CO1	x	6	1	x
Cc1cc2c3c(c1)C1(C(=O)N3C(C)(C)CC2C)C(C#N)=C(N)Oc2cc(O)ccc21 (centres undefined)	-9%	-15	2	-3%
CCOc1ccc2nc(N[C@@](NC(=O)CC)(C(=O)OC)C(F)(F)F)sc2c1	x	x	x	2%
Cc1nc([N+](=O)[O-])cn1CC(O)c1ccc(F)cc1 (centres undefined)	10%	-10	1	0%[46.1 µM]
COCCCNC(=O)C1CCN(C(=O)Nc2ccc(Cl)cc2)CC1	13%	-15	-2	16%
CC(C)(C)c1ccc(OCCON2C(=O)CCC2=O)c(Cl)c1	-8%	63*	39*	20%
Cc1cccc(NC(=O)c2ccc3c(c2)CCN3S(C)(=O)=O)c1C	x	x	18*	x
O=C(Nc1ccc(CSc2ccccc2)cc1)c1ccco1	x	96*	46*	x
CC(C)(C)c1ccc(CNC(=O)C2CCCN2C(=O)Nc2ccccc2)cc1 (centres undefined)	7%[46.1 µM]	-12	-2	u
C=C(C)CN(CC)c1nc(N)c2c(N)nc3c(c2c1C#N)CC(=O)N3C12CC3CC(CC(C3)C1)C2	u	-6	-3	2.5µM*
Cc1ccccc1C(=O)Nc1ccc(Cl)cn1	u	115*	24*	u
O=C(N/N=C/c1ccc(Br)s1)c1ccncc1	u	-8	13	u
Cc1nc2sc(C(=O)OC(C)C)c(N)c2c(C)c1C	x	41*	19*	16%[46.1 µM]
CCOc1ccc2cc(-c3nnc(Nc4ccccc4F)s3)c(=O)oc2c1	22%[46.1 µM]	x	x	x
Cc1ccc(C(=O)Nc2nc3ccccc3s2)s1	u	32	52*	u
N#Cc1ccccc1NC(=O)COC(=O)c1cccs1	-4%	x	x	1%
O=C(Nc1nnc(-c2ccccc2F)s1)c1cccnc1	x	45*	23*	x
COCCn1cnnc1SCC(=O)c1ccc(S(=O)(=O)N2CCCC2)cc1	-7%	14	-3	2%[46.1 µM]
Cc1cccc(OCC(=O)Nc2ccc3c(c2)OCO3)c1C	7%	67	55*	1%[46.1 µM]
SMILES	LASV entry inh	Shiga inhibitor	CHX counter	Marburg entry inh
CC1(C)CC(=O)c2cc(OCC(=O)NCCN3CCCc4ccccc43)ccc2O1	-16%	-13	-3	5%
CCOC(=O)c1ccc(NC(=O)c2ccccc2C)cc1	16%	86*	53*	u
O=C1Cc2cc(S(=O)(=O)N3CCN(c4ccccc4)CC3)ccc2N1	-11%[46.1 µM]	8	1	-7%[46.1 µM]
Cc1cccc(NC(=O)NCc2ccc3c(c2)OCO3)c1	x	79*	39*	x
Nc1ccc(C(=O)Nc2cccc(N)c2)cc1	x	77*	20*	x
Cc1ccc(Cc2cc(C)n[nH]c2=O)cc1	3%	-3	-3	0%
Cc1ccc(Nc2cc(C)nc3ccc(C)cc23)cc1	u	-9	3	11µM*
CCOc1ccc(N(CC(=O)Nc2ccc(C)cc2)S(=O)(=O)c2c(C)noc2C)cc1	x	-8	-5	-5%
Cc1ccc(NC(=O)C(Cc2ccccc2)n2cccc2)c(C)c1 (centres undefined)	x	x	x	10%[46.1 µM]
Cc1cc(C(=O)OCC(=O)N2CCN(C(=O)c3ccco3)CC2)c(C)n1-c1ccc(F)cc1	u	3	1	-8%
Cc1nc(N2CCOCC2)c2c3c(sc2n1)CCC3	-1%	-16	-5	0%
Cc1cc(N2CCCCC2)n2ncc(-c3ccccc3)c2n1	4.5µM*	61	60*	u
CNC(=O)/C(=C\c1cccc(Oc2ccccc2)c1)NC(=O)c1ccccc1	u	-3	-1	-28%
Cc1ccc(Cl)cc1NC(=O)CC1NCCNC1=O (centres undefined)	4%	-3	-2	3%
Cc1ccc2nc(-c3ccc(NC(=O)c4ccco4)cc3)[nH]c2c1	u	75*	39*	u
Cc1cccc(NC(=O)CO/N=C/c2ccc3c(c2)OCO3)c1	-24%	-3	8	u
Cc1ccc(S(=O)(=O)NC2=NCN(C(C)C)CN2)cc1	x	2	0	-5%[46.1 µM]
Cc1ccc(/C=N/NC(=O)c2ccccc2OCc2cccc(Br)c2)o1	-8%	-9	15*	u
COCCCn1cc(C(=O)c2ccccc2OCC(=O)Nc2cccc(F)c2)cc(C#N)c1=O	1%[46.1 µM]	50	9	14%[46.1 µM]
O=C(N/N=C/c1ccc2c(c1)OCO2)c1cc(-c2ccco2)nc2ccccc12	-40%	x	x	u
CC(=O)n1cc(N(C(=O)CCl)c2ccc(C)cc2)c2ccccc21	u	4	22*	7.1µM*
CCCOC1CCCN(C(=O)c2cc(COc3ccc(-n4cncn4)cc3)on2)C1 (centres undefined)	x	63*	38*	x
N#Cc1nc(/C=C/c2ccccc2)oc1NCCCN1CCOCC1	u	83*	33*	12%
CCOC(=O)c1cccc(NC(=O)Cc2ccc(NC(=O)N3CCCCc4ccccc43)cc2)c1	-15%[46.1 µM]	x	x	x
CCc1c2c(nc3ccc(OC(=O)N4CCC(N5CCCCC5)CC4)cc13)-c1cc3c(c(=O)n1C2)COC(=O)C3(O)CC (centres undefined)	x	-10	-5	x
SMILES	LASV entry inh	Shiga inhibitor	CHX counter	Marburg entry inh
CC1CN=C(Nc2ccccc2)S1 (centres undefined)	5%	8	9	11%
O=[N+]([O-])c1cc(S(=O)(=O)N2CCCCCC2)ccc1F	u	-12	-3	11µM*
CCNC(=S)NNC(=O)c1nn(C)c(C)c1Cl	x	82*	26	x
CNC(=S)N/N=C/C1=CCC2CC1C2(C)C (centres undefined)	1.3µM*	-2	-6	3%
CCN1C(=O)/C(=C\c2cccn2-c2ccc([N+](=O)[O-])cc2)N(CC)C1=S	0%	-7	-1	0%
Cc1cc(C)n(/N=C/c2ccc(O)cc2)c(=O)c1C#N	-7%	-2	-3	2%[46.1 µM]
c1ccc(-c2cc3c(-n4cccc4)ncnc3o2)cc1	-2%	102*	69*	1%
CCCOc1ccc(-c2csc(N)n2)cc1[N+](=O)[O-]	u	+	45*	u
Cc1nc(C)c(-c2csc(Nc3ncccc3C)n2)s1	x	56*	43*	x
CC1=NN(c2ccccc2)C(=O)/C1=C\C=C1\N(C)c2ccccc2C1(C)C	4%	-11	-3	8%
Cc1ccc(-c2nnc(COC(=O)c3cccs3)o2)cc1	x	80*	54*	x
CCOC(=O)c1noc2nc(C)n(Cc3cccc(C#N)c3)c(=O)c12	2%[46.1 µM]	x	x	x
O=C(COC(=O)c1cccs1)c1ccc2ccccc2c1	24%	98*	56*	7%
CSc1ccccc1OCc1cc(C(=O)NC(C)Cn2cncn2)no1 (centres undefined)	u	18	13*	-3%
CCCN[C@@H](C)C(=O)Nc1ccccc1C	x	x	x	2%
O=C(N/N=C/c1cc(Br)cc([N+](=O)[O-])c1O)c1ccc(NC(=O)c2ccc(F)cc2)cc1	u	-4	-1	u
